Experimental findings from PubChem BioAssay are described below.

Unmarked numbers belong to inactive results. The rule behind the calls is not given here.

For the assay, the target named is Pantothenate synthetase (Mycobacterium tuberculosis (strain ATCC 25618 / H37Rv)) (UniProt P9WIL5). The assay can be described thus: Recombinant Mtb pantothenate synthetase (PanC) inhibitors, coupled enzyme, confirmatory (AID 375).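 Note: 0% = full reaction with vehicle and 100% = no enzyme background.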 The following applies: coupled enzyme assay; at 10 µM, active compounds read high.
Sequence of Pantothenate synthetase (Mycobacterium tuberculosis (strain ATCC 25618 / H37Rv)) (P9WIL5 whole entry, looked up): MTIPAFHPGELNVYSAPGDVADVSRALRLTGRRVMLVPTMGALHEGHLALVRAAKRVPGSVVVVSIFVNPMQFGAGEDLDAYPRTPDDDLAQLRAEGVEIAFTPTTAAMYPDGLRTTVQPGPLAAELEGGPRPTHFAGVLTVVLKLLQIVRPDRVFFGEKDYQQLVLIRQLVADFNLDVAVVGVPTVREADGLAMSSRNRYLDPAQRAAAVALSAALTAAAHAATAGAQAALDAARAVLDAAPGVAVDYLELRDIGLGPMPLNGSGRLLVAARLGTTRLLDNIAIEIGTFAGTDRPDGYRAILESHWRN
With `Cc1ccc2nc(C3CCN(CC(=O)N4CCCCCC4)CC3)[nH]c2c1`, the inhibition was 0%. With `COCCn1c(=N)c(C(=O)NCCc2ccccc2)cc2c(=O)n3cccc(C)c3nc21` the figure was 3%. Next, `Cc1ccc2c(c1)-c1cc(C)nn1C(c1ccc3c(c1)OCO3)N2` (stereo not given): 0%; `CN(C)CCCNC(=O)c1ccc(CN(c2ccccc2)S(C)(=O)=O)cc1`: 0%.

Take `COc1ccc(N(CC(=O)Nc2ccccc2SC)S(C)(=O)=O)cc1OC`: the inhibition is 2%. Next, `COc1cccc(NC(=O)N(CCCN2CCOCC2)C(C)c2cc3cccc(OC)c3o2)c1` (stereo not given): 0%; `O=C1c2ccccc2S(=O)(=O)N1Cc1nnc(-c2ccccc2Br)o1`: 0%; `COc1ccccc1-c1coc2c(CN3CCN(CCO)CC3)c(O)ccc2c1=O`: 0%. Next, `CCOc1ccccc1N(C(=O)Cn1nnnc1-c1ccc(C)o1)C(CC)C(=O)NC(C)(C)C` (stereo not given): 0%; `O=C(CC1Oc2ccc(Cl)cc2NC1=O)NC1CCCCCC1` (stereo not given): 6%. Next, `O=C(Cn1cnc2sc(-c3ccccc3)cc2c1=O)N1CCOCC1`: 9%; `C=C(C)COc1ccc(-c2nc(N)ncc2-c2ccc(OC)cc2)c(O)c1`: 2%; `CCOC(=O)c1cc(C)sc1N1C(=O)C2C3C=CC(C3)C2C1=O` (stereo not given): 0%.

For `Cc1ccc(NC(=O)C2CCCN(S(=O)(=O)c3cnc[nH]3)C2)cc1C` (stereo not given), the inhibition was 11%. Next, `CCC(C)(NC(=O)CNC(C)=O)C(=O)NC1CCCCC1` (stereo not given): 0%. With `COc1cccc2cc(C(=O)N3CCN(c4ccc(C)cc4C)CC3)c(=O)oc12` the figure was 0%.

In the case of `CCn1cc(SCC(=O)NCC2CCCO2)c2ccccc21` (stereo not given), the inhibition was 0%. `COc1ccccc1-n1nnnc1SCc1cc2c(cc1Br)OCO2`: the inhibition is 0%. With `CCOc1cc(C2Nc3ccccc3C(=O)N2c2ccccc2OC)ccc1O` (stereo not given) the figure was 0%. Next, `Cc1nnc(Nc2ccccn2)c2ccccc12`: 0%; `Cc1nc2ccccc2cc1C(=O)NCc1ccco1`: 0%; `CN1CCN(C(c2cccc(C(F)(F)F)c2)c2nnnn2C(C)(C)C)CC1` (stereo not given): 1%. As to `O=c1c2cc(N3CCOCC3)ccc2[nH]c(=S)n1CCCN1CCCC1`, the inhibition is 13%. Next, `CCOC(=O)CSc1nnc(Cn2nnc(-c3ccccc3)n2)n1CC`: 4%; `CCN(CC)c1ccc(-c2c(C#N)c(N)nc(OC)c2C#N)cc1`: 0%. With `COc1ccc(NC(=O)N2CCC(O)(c3cccnc3)CC2)c(OC)c1` the figure was 3%; with `C/C(=N\O)c1ccc2c3c([nH]c2c1)CCCC3`, 2%; with `CCOC(=O)c1sc(NC(=O)COC(=O)Cn2cnc3ccccc32)c(C(=O)OCC)c1C`, 3%.

Take `COc1ccc(S(=O)(=O)NCCC(=O)NC2CCCCCCC2)cc1`: the inhibition is 0%.

Regarding `CC(C)CNC(=O)C1CC(=O)OC12CCCCC2` (stereo not given), the inhibition was 5%. Next, `O=C(NCc1ccc2c(c1)OCO2)c1ccccn1`: 6%; `CCN(Cc1nc2ccccc2c(=O)[nH]1)Cc1cc(=O)oc2cc(C)c(C)cc12`: 0%. Next, `COC(=O)c1ccc(CSc2nnnn2Cc2ccccc2)cc1`: 0%.

With `CC(=O)c1c(C)[nH]c(C(=O)NC2=NCCS2)c1C`, the inhibition was 0%.

In the case of `Cc1cccc(NC(=O)CCCCCN2C(=O)c3ccccc3C2=O)n1`, the inhibition was 0%. With `COc1ccc(N2CCN(Cc3nc4c(c(=O)[nH]c(=O)n4C)n3CC(C)=O)CC2)cc1` the figure was 0%; with `CC(=O)O[C@@]12CO[C@@H]1C[C@H](O)[C@@]1(C)C(=O)[C@H](O)C3=C(C)[C@@H](OC(=O)[C@H](O)[C@@H](NC(=O)OC(C)(C)C)c4ccccc4)C[C@](O)([C@@H](OC(=O)c4ccccc4)[C@H]21)C3(C)C`, 0%. As to `O=C(c1ccc2c(c1)OCCO2)N1CCCCC1`, the inhibition is 1%. Next, `O=C(c1cnn2c(C(F)F)cc(-c3ccccc3)nc12)N1CCN2CCCC2C1` (stereo not given): 0%; `O=S(=O)(c1ccccc1)N1CCN(C2CCCCCCC2)CC1`: 8%.
